This note sets out measurements from PubChem BioAssay AID488922 (Johns Hopkins Ion Channel Center, 2010).

Among all 310,000 compounds or so, about 3,800 (1.2%) were called active.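 The calls were made as follows: active = ratio B-score over 3 SD below the library mean, with starting fluorescence within 5 SD of its mean; inactive = the rest, inconclusive results apart.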 The list comes from a sample in which actives are over-represented; it also holds similar structures and randomly drawn compounds.

The target in this assay is Potassium channel subfamily K member 9 (Homo sapiens) (UniProt Q9NPC2). Description: KCNK9 potassium channel inhibitors, primary screen, HEK293 cells, thallium flux (AID 488922).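 As to B-score: negative B-score means less thallium flux so channel inhibition.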 The note with it: HEK293 KCNK9, FluxOR thallium flux fluorescence, at 10 µM; stronger effect = lower value.
Sequence of Potassium channel subfamily K member 9 (Homo sapiens) (Q9NPC2 whole entry, looked up): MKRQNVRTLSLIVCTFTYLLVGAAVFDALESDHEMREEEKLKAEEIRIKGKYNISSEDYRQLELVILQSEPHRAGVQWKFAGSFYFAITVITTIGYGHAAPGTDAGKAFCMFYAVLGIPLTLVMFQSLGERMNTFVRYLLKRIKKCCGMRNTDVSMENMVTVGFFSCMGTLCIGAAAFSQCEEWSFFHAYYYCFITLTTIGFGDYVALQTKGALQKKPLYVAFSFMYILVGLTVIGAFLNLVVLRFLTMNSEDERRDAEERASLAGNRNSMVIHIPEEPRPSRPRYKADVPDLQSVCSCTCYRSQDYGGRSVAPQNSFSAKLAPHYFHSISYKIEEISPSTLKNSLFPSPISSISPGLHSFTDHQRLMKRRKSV
With `CCC(c1nnnn1Cc1ccco1)N(CCc1ccccc1)Cc1cc2ccc(OC)cc2[nH]c1=O` (configuration not stated), the B-score entry was “inactive”.

For `COC(=O)c1sccc1NC(=O)c1cc(OC)c(OC)c(OC)c1`, the B-score result was “inactive”.

On to `O=C(COc1ccc(F)cc1)N(CC1=CCS(=O)(=O)C1)c1ccccc1`, for which the B-score result is “inactive”.

Turning to `CCCCNC(=O)N1CCN(S(C)(=O)=O)CC1`, the B-score result was “inactive”.

In the case of `O=C(O)CSc1c2c(nc3cc(C(=O)Nc4cccc(C(F)(F)F)c4)ccc13)CCCC2`, the B-score result was “inactive”.

Consider `Cc1ccc(OCc2nc3ccccc3n2C)cc1`, for which the B-score entry was “inactive”.

For `Cn1cc(CCC(=O)NCc2ccc3c(c2)OCO3)c2ccccc21`, the B-score result was “inactive”.

Regarding `NC(=O)CC(NC(=O)Cc1ccc(Br)cc1)c1ccc(NC2CC3CCC2C3)c([N+](=O)[O-])c1` (configuration not stated), the B-score entry was “inactive”.

Take `COc1ccc(OC)c(CNC(=O)CCc2nc(-c3cccs3)no2)c1`: the B-score entry is “inactive”.

Regarding `CCOC(=O)C1=C(C)Nc2sc(C(=O)c3ccc(Br)cc3)c(N)c2C1c1ccc(C(=O)OC)cc1` (configuration not stated), the B-score is -9.37 (active).

On to `COC(=O)CSc1nc2ccccc2c(=O)n1Cc1ccccc1`, for which the B-score result was “inactive”.

`COc1cc(OC)cc(C(=O)OCC(=O)Nc2sccc2C(N)=O)c1`: the B-score result was “inactive”.

With `COc1cc(/C=N/NC(=O)c2ccc(N3CCCC3=O)cc2)ccc1O`, the B-score entry was “inactive”.

For `N#Cc1nc(Cc2cccc3ccccc23)oc1NCc1ccc2c(c1)OCO2`, the B-score is -11.2 (active).

As for `Cc1cccc2cc3c(N)c(C(=O)N4CCCc5ccccc54)sc3nc12`, the B-score is -6.79 (active).

As to `CN(C)c1ccc(NC(=O)c2ccncc2)c2ccccc12`, the B-score result was “inactive”.

As for `O=C(CCc1n[nH]c(=O)[nH]c1=O)N/N=C/c1ccc(Br)o1`, the B-score entry is “inactive”.

For `CCn1c(C(O)c2cc(OC)ccc2OC)nc2ccccc21` (configuration not stated), the B-score entry was “inactive”.

For the compound `CN1CCN(C2Cc3ccc(Cl)cc3Sc3ccc(F)cc32)CC1` (configuration not stated), the B-score result is “inactive”.

In the case of `CC(=O)Nc1ccc(S(=O)(=O)NNC(=O)CCc2ccccc2)cc1`, the B-score entry was “inactive”.

`C=CCOc1ccc(C(=O)Nc2ccccc2C(=O)N2CCCC2)cc1`: the B-score entry is “inactive”.

`Cc1ccccc1NC(=O)Nc1ccccc1N1CCCCC1`: the B-score entry was “inactive”.

In the case of `CCc1cc2c(=O)n(-c3ccccc3)c(SCC(=O)O)nc2s1`, the B-score result is “inactive”.

With `O=C(Nc1ccccc1Cl)Nc1cccc2cccnc12`, the B-score entry was “inactive”.

On to `CN(c1ccc(OCC(=O)O)cc1)S(=O)(=O)c1ccc2ccccc2c1`, for which the B-score result was “inactive”.

Turning to `O=C(Nc1ccc(Cl)c(Cl)c1)N1CC=C(c2ccccc2)CC1`, the B-score was -8.34 (active).

Consider `CC(C)(C)n1nnnc1C(c1ccc2ncccc2c1)N1CCSCC1` (configuration not stated), for which the B-score result was “inactive”.

As for `CN1C(C(=O)NCc2ccco2)CC2Cn3c(nc4ccccc43)C21` (configuration not stated), the B-score result was “inactive”.

In the case of `O=C1c2ccccc2S(=O)(=O)N1Cc1c(F)cccc1Cl`, the B-score entry was “inactive”.

Consider `CC(Sc1nc2cc(Cl)ccc2s1)C(=O)Nc1ccc2c(c1)OCO2` (configuration not stated), for which the B-score is -7.35 (active).

Regarding `CSc1cccc(NC(=S)N(C(C)C)C(C)c2ccccn2)c1` (configuration not stated), the B-score is -17.5 (active).

As for `CC(C)CC(=O)Nc1ccc(Cc2ccncc2)cc1`, the B-score result is “inactive”.

In the case of `Cc1ccc2nc(COc3ccc(N(C)S(=O)(=O)c4ccccc4)cc3)cc(=O)n2c1`, the B-score result is “inactive”.

For the compound `O=S(=O)(NCC1CCCO1)c1cnc(Cl)c(Cl)c1` (configuration not stated), the B-score result is “inactive”.

`Cc1cc([N+](=O)[O-])ccc1NC1CCCC1`: the B-score entry is “inactive”.

As for `CC1(C)CC(=O)C=C(N2CCCC2)C1`, the B-score result is “inactive”.

For `CC(C)(C)c1nnc(NC(=O)C2c3ccccc3Oc3ccccc32)s1`, the B-score entry was “inactive”.

In the case of `Cc1cc(C)cc(C(=O)N2CCN=C2SCc2ccc([N+](=O)[O-])cc2)c1`, the B-score is -7.18 (active).

`CCCCC(=O)Nc1ccccc1N1CCN(c2ccc(F)cc2)CC1`: the B-score was -13.2 (active).

As for `CCOC(=O)[C@@H]1[C@H]2COc3cc(OC)ccc3[C@H]2N2C(=O)N(c3ccc(F)cc3)C(=O)[C@]12C`, the B-score entry is “inactive”.

With `CC1CCCN(CC(=O)Nc2cc(Cl)ccc2Oc2ccccc2)C1` (configuration not stated), the B-score result is “inactive”.

For `O=C(COC(=O)c1ccccc1NC(=O)c1ccco1)Nc1ccc2c(c1)OC(F)(F)O2`, the B-score is -8.01 (active).

`CN(C)c1ccc(/C=N\S(=O)(=O)c2ccccc2)cc1`: the B-score entry is “inactive”.

Regarding `CN(Cc1c(F)cccc1Cl)S(=O)(=O)c1cccs1`, the B-score result was “inactive”.

For `CCCCc1cc(=O)oc2c(C)c(OCC(=O)N3CCC(C(N)=O)CC3)ccc12`, the B-score result was “inactive”.

As to `NC(=O)C1=C[C@@H](c2csc3ccccc23)C[C@@H](OCc2ccc(CO)cc2)O1`, the B-score result was “inactive”.

`Cc1cc(C)c2cc(CN(Cc3nnnn3Cc3ccc(F)cc3)C3CCCC3)c(=O)[nH]c2c1`: the B-score entry was “inactive”.

Turning to `Cn1ncc2c(N3CCCCC3)nc(NCCCO)nc21`, the B-score entry was “inactive”.

Consider `COc1cccc(CNc2nc3nc4c(c(=O)n3[nH]2)CCC4)c1`, for which the B-score entry is “inactive”.

Turning to `Cc1ccc(NC(=O)CN2CCCCC2)c2c1CC(C)(C)O2`, the B-score entry is “inactive”.

For the compound `c1ccc(C(c2ccccc2)N2CCN(Cc3nnnn3C3CCCCC3)CC2)cc1`, the B-score was -14.6 (active).

In the case of `COc1ccc(C2=NN(c3ccccc3)C(c3cccs3)C2)cc1` (configuration not stated), the B-score result was “inactive”.

With `Cc1ccc2oc(C(=O)N3CCN(C)C[C@@H]3C(C)C)c(C)c2c1`, the B-score entry is “inactive”.

Turning to `Cc1cc(C)nc(SCC(=O)c2ccc(Cl)cc2)n1`, the B-score entry is “inactive”.

As to `CCOc1ccc(N(C)Cc2cc(=O)oc3ccc(OC)cc23)cc1`, the B-score result was “inactive”.

Consider `O=c1cc(Cl)c2ccccc2n1-c1ccccc1`, for which the B-score result was “inactive”.

For the compound `CCc1cc(=O)oc2cc(OCC(=O)N3CCCc4ccccc43)ccc12`, the B-score entry is “inactive”.

Take `COc1ccc2c(c1)C(c1cccs1)=NNC(c1cccnc1)=N2`: the B-score was -13 (active).

For `CCOc1ccc(C2c3[nH]c4ccccc4c3CCN2Cc2cn(CC)nc2C)cc1` (configuration not stated), the B-score result is “inactive”.

In the case of `C=CCn1c(SCC(=O)NC)nnc1C12CC3CC(CC(C3)C1)C2`, the B-score entry was “inactive”.

With `Cc1ccc(S(=O)(=O)c2c(COC(=O)c3cccc(Cl)c3)c(-c3ccccc3)nn2C)cc1`, the B-score entry was “inactive”.

For the compound `CN1C(=O)/C(=C/C=C2\SCCN2C)OC1=S`, the B-score result was “inactive”.

With `NC(=O)c1c(NC(=O)c2ccccc2)sc2c1CCCC2`, the B-score result is “inactive”.

With `CCCn1c(=N)n(CC(=O)c2ccc(Cl)c(Cl)c2)c2ccccc21`, the B-score was -7.8 (active).

Consider `O=C(Nc1cccnc1)c1cc([N+](=O)[O-])ccc1Cl`, for which the B-score entry is “inactive”.

`CC1(C)CC(N2CCN(C(c3ccccc3)c3ccccc3)CC2)=CC(=[N+]2CCCCC2)C1`: the B-score was -17.2 (active).

For `Brc1ccc(-c2csc(N/N=C/c3ccc4c(c3)OCO4)n2)cc1`, the B-score entry was “inactive”.
